# A selection: hits, their analogues and other compounds. The true share with any hit is near 2.8%.
# KKLEB cytotox – reduces viability of KKLEB cystic fibrosis airway cells | KKLEB CF airway cells viability, ATPlite luminescence, overnight; hits give low values; cells stimulated with P. aeruginosa culture filtrate | activity change (cytotoxicity), % at 5 µM | 360,000 tested, 0.36% active | AID 602141;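 active means corrected activity change at or below -50% at 5 µM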
# Shn3 3UTR inh – reduces Shn3 3'UTR luciferase signal in osteoblasts | Clone20 osteoblast Shn3 3'UTR firefly luciferase, 24 h | 360,000 tested, 0.52% active | inhibition, % at 12.5 µM | AID 588674;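 active means mean inhibition of at least 75% with every replicate also reaching 75%; inconclusive means mean inhibition at least 75% but some replicate below; inactive means mean inhibition below 75%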;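 further: 0% = median of neutral control wells and 100% = pilot-screen positive control compound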
# HIF-2a block – inhibitors of HIF-2a; inhibition, % at 18.8 µM; 786-0 RCC cells HIF-2a reporter, luciferase luminescence, overnight; 360,000 tested, 0.72% active;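 active means inhibition of the luminescence signal of 40% or more relative to plate controls, in a single-dose primary screen at 18.75 µM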
# TRPM1 prom inh – inhibitors of MITF-driven TRPM1 promoter in melanoma cells; SK-MEL-5 TRPM1 promoter luciferase, 24 h; AID 488899; inhibition, % at 12.5 µM; 330,000 tested, 0.83% active;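 active means mean inhibition across replicates of 60% or more, whatever share of single replicates reaches that level; inconclusive means some that reach 60%, reason not given; inactive means mean inhibition across replicates below 60%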
# CF NFkB inh – inhibitors of cystic fibrosis induced NF-kB | KKLEB NF-kB-GFP reporter, PAF-induced, GFP fluorescence overnight | inhibition, % at 5 µM | 360,000 tested, 0.86% active | AID 588850;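 active means at least 50% inhibition at 5 µM, scaled per plate between neutral and stimulator controls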;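 further: PAF is a Pseudomonas aeruginosa culture filtrate used as stimulus; plate controls were PAF-stimulated DMSO wells for no effect and unstimulated DMSO wells for full effect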
# Peg3 promoter – reduces Peg3 promoter-driven luciferase expression in HeLa. HeLa PEG-Prom luciferase reporter, luminescence, overnight. inhibition, % at 20 µM. 360,000 tested, 1.7% active. AID 588405;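 active means inhibition of at least 50% at 20 µM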
# Starred values were filed as active, the others as inactive; ? = inconclusive; . = not tested or not shown.
SMILES,KKLEB cytotox,Shn3 3UTR inh,HIF-2a block,TRPM1 prom inh,CF NFkB inh,Peg3 promoter
Cc1c(CCOC(=O)CC23CC4CC(CC(C4)C2)C3)sc[n+]1Cc1ccccc1,-17,25,3,18,0,-8
Cc1ccc2nc(N(CCCN(C)C)C(=O)c3cc(-c4cccs4)nc4ccccc34)sc2c1,-14,-3,-1,44,33,107*
O=[N+]([O-])c1ccc(/C=[N+](\[O-])[C@@H]2CCCC[C@@H]2/[N+]([O-])=C/c2ccc([N+](=O)[O-])o2)o1,-8,78,-3,84*,-5,50
COC(=O)Cn1c(O)c(N=NC(=O)CNC(=O)c2ccncc2)c2ccccc21,2,-5,11,3,4,-5
O=c1[nH]c(NCc2ccccc2)nc2c1CCC2,3,-28,18,-9,10,12
O=C(O)c1ccc(NC(=S)NC(=O)c2ccc3ccccc3c2)cc1,0,-14,-142,-3,5,-173
COC(=O)c1cc(S(=O)(=O)NCc2cccc(Br)c2)c[nH]1,4,18,10,2,8,14
CCc1ccc(C=C2SC(=S)N(CCCC(=O)Nc3ccc(C(=O)O)cc3)C2=O)cc1,-12,-6,51*,.,6,-68
Cn1cc(CN2CCC(n3nccc3NC(=O)C3CCCC3)CC2)cn1,5,2,12,2,-15,10
CN(C)CCNC(=O)c1cccc2nc3c(ccc4ccccc43)nc12,-7,78,28,86*,-169,98*
Oc1c(C(c2cccs2)N2CCC3(CC2)OCCO3)sc2ncnn12 (configuration not stated),-4,88*,-7,.,12,12
Cc1cc(NC2=CC(=O)C(=O)c3ccccc32)no1,-42,-5,-119,84*,86*,-10
CCc1cc2c(=O)[nH]c(-c3ccccn3)nc2s1,3,54,-76,32,-27,96*
O=C(/C=C/c1ccncc1)c1ccc(NC(=O)c2ccccc2F)cc1,-6,89*,31,12,72*,103*
Cc1csc(SCC(=O)c2cc(C)n(Cc3cccs3)c2C)n1,-44,78,38,7,-7,28
CN(C(=O)CSc1nncn1C)C1CCCN(Cc2ccccc2F)C1 (configuration not stated),-3,-2,11,-7,3,-3
CCSC1=C(C#N)C2(CCCCC2)C(C#N)C(=O)N1 (configuration not stated),3,6,13,2,9,54*
CCn1cc(C(=O)Nc2ncccc2O)c(=O)c2cc(F)c(N3CCN(C(=O)c4ccco4)CC3)cc21,-3,27,7,13,8,53*
O=C1CC[C@@]23CCCN2C(=O)CCCC3C1 (some centres not stated),-2,-3,17,-6,24,-1
COc1ccc2nc(N=NC3=C(O)CC(C)(C)CC3=O)sc2c1,-10,-31,-39,64*,25,22
O=[N+]([O-])c1ccc(Sc2cccc[n+]2[O-])c2nonc12,-97*,98*,91*,100*,84*,111*
CCN1CCN(c2cc(C)c3cc(NC(=S)N4CCN(c5ccc(F)cc5)CC4)ccc3n2)CC1,-9,6,16,85*,20,88*
CCOC(=O)c1cnc(SCC(=O)Nc2cc(OC)cc(OC)c2)nc1N,-15,78,21,12,12,37
CCCn1c(C(C)NC(=O)c2ccccc2)nc2ccccc21 (configuration not stated),-9,0,-10,14,-2,8
O=C1C=C(Nc2ccccc2)c2ccccc2C1=O,-25,42,15,102*,72*,24
SMILES,KKLEB cytotox,Shn3 3UTR inh,HIF-2a block,TRPM1 prom inh,CF NFkB inh,Peg3 promoter
CCSc1nc(N)nc2c1ncn2C1OC(CO)C(O)C1O (configuration not stated),6,0,2,-1,-10,-16
CCc1ccccc1NC(=O)CNC(=O)CCC(=O)c1cc(C)sc1C,-4,-15,11,.,-16,4
O=C(CS(=O)(=O)c1ccccc1)Nc1nccs1,-8,11,-1,2,28,-3
CC(C)(C)C(=O)N1CCN(c2ccnc3cc(Cl)ccc23)CC1,-4,20,29,12,16,24
COCCN(C(=O)COC(=O)CSc1ccc2ccccc2c1)c1c(N)n(Cc2ccccc2)c(=O)[nH]c1=O,18,8,12,5,-5,9
COc1ccc(-c2ccc(OC)c([C@H]3[C@H]4C=CC[C@@H](C)[C@@H]4C(=O)N3Cc3ccccc3)c2)cc1OC,-17,6,18,7,35,6
COc1cc(OC)cc(-c2sc3ccc(OC)cc3c2-c2ccc(OCCN3CCCCC3)cc2)c1,-75*,14,-23,-5,69*,90*
CCCCCc1cc(=O)oc2c(C(CCN(CC)CC)c3cc(OC)c(OC)c(OC)c3)c(OC)cc(OC)c12 (configuration not stated),-11,21,-7,93*,12,105*
COc1ccc(OC)c(S(=O)(=O)Nc2ccc(O)c3ccccc23)c1,-15,9,4,30,64*,67*
C[C@H](CO)N1C[C@H](C)[C@@H](CN(C)C(=O)Nc2ccc(C(F)(F)F)cc2)Oc2c(NC(=O)Nc3ccc(C(F)(F)F)cc3)cccc2C1=O,-20,17,8,-6,5,56*
O=C(OCC(=O)N1CCCCCC1)c1ccc[nH]c1=O,9,-11,3,-15,-20,0
CC[C@@]1(c2ccccc2OC)ON(c2ccccc2C(F)(F)F)C1=O,4,-5,14,52,59*,81*
CC1(C)Cc2c(cnn2-c2ccc(F)cc2)C(NC(=O)CCN2CCCCO2)C1 (configuration not stated),0,-9,-29,-4,22,-16
Cc1onc(-c2ccccc2)c1C(=O)N/N=C/c1ccc([N+](=O)[O-])s1,1,-1,24,65*,-15,25
CCCCn1c(N)c(N(CC(C)C)C(=O)C2=NN(c3cc(C)ccc3C)C(=O)CC2)c(=O)[nH]c1=O,-8,0,-2,-5,9,1
CC1(C)Cc2ccccc2C2=NNC(=O)C2=N1,0,12,34,96*,75*,50
CCOC(=O)c1c(OCC)[nH]c2c1cc(O)c1ccccc12,-22,-20,-19,12,85*,-16
O=C(NCCc1ccccc1)c1cc(-c2ccccc2)c(N2CCOCC2)s1,4,13,-6,10,-11,-4

# Assay outcomes deposited in PubChem BioAssay by several laboratories.
